Shown are actives, neighbours in structure and some others; about 8.1% of the full set was active somewhere.
ELG1 DNA repair: qHTS screen for small molecules that inhibit ELG1-dependent DNA repair in human embryonic kidney (HEK293T) cells expressing luciferase-tagged ELG1; HEK293T ELG1-luciferase reporter, luminescence, 16 h; DNA damage induced by 5-fluorouridine; Potency, µM (doses to about 46.1 µM), actives largely listed as inhibitors; actives 2.3% (n = 330,000); AID 504467, 2011; note: nearly all actives have a fitted effect of over 55% in size
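Cells (2,000 per well) received 5-fluorouridine plus test compound or DMSO and were incubated 16 hr at 37 °C, 5% CO2. Luciferase activity was read by luminescence 30 min after ONE-Glo addition; signal suppression marked inhibition of damage-induced ELG1 function.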
KB-3-1 cytotox: qHTS assay for MDR1-selective chemotherapeutics: Primary screen using the parental adenocarcinoma cell KB-3-1. KB-3-1 viability, CellTiter-Glo ATP luminescence, 72 h. Potency, µM (series often up to 46.1 µM), actives largely listed as cytotoxic. actives 1.4% (n = 400,000). AID 1347075, 2019; note: nearly all actives have a fitted effect of over 60% in size
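KB-3-1 parental drug-naive adenocarcinoma cells in DMEM/10% FBS, incubated 72 h at 37 C with pin-transferred compounds across a concentration series. Viability by CellTiter-Glo luminescence; concentration-response curves fitted after normalization.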
SW480 rereplic: A quantitative high throughput screen for small molecules that induce DNA re-replication in SW480 colon adenocarcinoma cells. Potency, µM (top dose mostly 46.1 µM), usual class: activators. actives 1.8% (n = 340,000). SW480 DNA re-replication, Hoechst DNA content imaging, 48 h; note: nearly all actives have a fitted effect of over 55% in size
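Cells (250 per well) received 23 nL compound or DMSO by pin tool and were kept 48 hr at 37 C, 5% CO2. Nuclei were then stained with Hoechst for 40 min and scanned for DNA content.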
KB-V1 MDR tox: qHTS assay for MDR1-selective chemotherapeutics: Primary screen using the drug-selected MDR subline cells KB-V1; KB-V1 MDR cells viability, CellTiter-Glo, 72 h; Potency, µM (highest dose often 46.1 µM), usual class: cytotoxic; actives 3.4% (n = 400,000); AID 1347076, 2019; note: nearly all actives have a fitted effect of over 60% in size
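Cytotoxicity via CellTiter-Glo luminescence after 72 h compound exposure at 37 degrees C. Cells: drug-selected KB-V1 line, DMEM phenol-red free plus 10% FBS. Compounds tested at multiple concentrations; normalized data fitted to concentration-effect curves.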
MCF10A rereplic: A quantitative high throughput screen for small molecules that induce DNA re-replication in MCF 10a normal breast cells; MCF 10A DNA re-replication, Hoechst nuclear intensity, 48 h; Potency, µM (titrated, usually from 46.1 µM), actives largely listed as activators; actives 2.9% (n = 350,000); note: nearly all actives have a fitted effect of over 50% in size
A number is an active result; . = inactive; ? = inconclusive; / = not tested or not shown. Calls come from the whole dose curve; as a rule, active = well fitted curve in the direction sought with a large enough effect; inconclusive = small, poorly fitted or top-dose-only effect, or another doubt; inactive = no such curve, though single readings can be large; an effect the other way counts as inactive or inconclusive.

SMILES	ELG1 DNA repair	KB-3-1 cytotox	SW480 rereplic	KB-V1 MDR tox	MCF10A rereplic
CCOC(CN=c1nc(N(C)C)ss1)OCC	/	.	?	?	?
CCOC(=O)c1c(C)n(C)c2ccc(OC)c(NC(=O)CN3CCC(C(=O)OCC)CC3)c12	?	.	.	?	.
NNc1nc(-c2ccccc2)c2cc(Cl)ccc2n1	.	.	.	.	10µM
CN1CCN(S(=O)(=O)c2cccc(C(=O)N(Cc3nnc(-c4ccc(Cl)cc4)o3)C3CC3)c2)CC1	.	.	6.5µM	.	.
Cc1cccc(Oc2nccc(C(F)(F)F)c2C(=O)Nc2ccc(F)cc2F)c1	.	.	.	.	.
Cc1cc(C)cc(S(=O)(=O)c2cn(C)c3cc(N4CCN(C)CC4)c(F)cc3c2=O)c1	.	.	.	?	23.1µM
CC(=O)c1ccc(OCCCN2CCCCC2)cc1	?	.	.	?	.
CCCCNC(=S)N(Cc1ccco1)Cc1cc2cc3c(cc2[nH]c1=O)OCCO3	14.6µM	.	.	.	.
CC(=O)c1ccc(NS(=O)(=O)c2ccc(-c3cnc(C4CC4)o3)cc2)cc1	.	.	.	?	.
Cc1cccc(OCCCC(=O)Nc2nc3ccccc3[nH]2)c1	?	?	.	21µM	.
O=C(NCc1nc2ccccc2[nH]1)C1=C[C@H](c2ccccc2)C[C@H](OCc2ccc(CO)cc2)O1	21µM	?	.	.	?
Cn1c2ccccc2n2c(=O)c(=O)n(CC(=O)c3ccc(Cl)cc3)nc12	.	.	.	.	?
CCOc1ccc(NS(=O)(=O)c2cc(NC(=O)c3ccc(C)cc3)ccc2Cl)cc1	6.5µM	?	4.6µM	0.82µM	2.1µM
O=c1[nH]c(C2CCN(S(=O)(=O)Cc3ccccc3)CC2)nc2c1nnn2Cc1ccccc1Cl	25.9µM	.	.	.	.
COc1ccc2c(c1)[nH]c1c(N3CCN(Cc4ccc5c(c4)OCO5)CC3)ncnc12	21µM	?	.	2.6µM	?
COc1cc(/C=C(/C#N)c2ccc(F)cc2)ccc1Oc1ccc([N+](=O)[O-])cn1	.	?	.	2.3µM	?
Nc1c(-c2ccccc2)cnn1-c1ccccc1	?	.	.	.	.
O=C(Nc1ccc(Cl)cn1)c1cccc(S(=O)(=O)N2CCCCC2)c1	.	.	.	.	.
Cc1nc(C)c(-c2csc(Nc3cccnc3)n2)s1	?	.	.	3.3µM	.
CS(=O)(=O)N(CC(=O)NCc1ccc2c(c1)OCO2)c1cccc(Cl)c1	.	.	.	.	.
CC(C)N(C(=O)CSc1nc2ccccc2c(=O)[nH]1)C(C)C	?	.	.	?	.
Cc1ccc(S(=O)(=O)N(C)c2ccc(C(=O)NCc3cccnc3)cc2)cc1	.	.	.	.	.
COc1ccc(C(=O)COC(=O)c2ccc(NC(=O)c3ccccc3)cc2)cc1	.	.	?	15µM	.
CC(C)Cn1nc(NC(=O)c2ccco2)c2cc3ccccc3nc21	?	?	16µM	?	?
CC[C@@H]1CN(C)[C@H]2Cc3c([nH]c4ccccc34)C(=O)C[C@@H]1[C@@H]2C(=O)OC	/	.	.	.	.
SMILES	ELG1 DNA repair	KB-3-1 cytotox	SW480 rereplic	KB-V1 MDR tox	MCF10A rereplic
COc1cc2c(cc1OC)CN(S(=O)(=O)c1cccs1)CC2	.	.	.	18µM	.
CCc1nc2ccccc2n2c(-c3ccccc3)c3c(=O)n(C)c(=O)n(C)c3c12	/	?	/	.	/
CCc1nnc(N/N=C/c2ccc(N3CCC(C)CC3)c([N+](=O)[O-])c2)n1N	.	.	?	?	?
COc1cccc(CN2CCN(C(=O)c3ccc(-c4ccccc4)cc3)CC2)c1OC	18µM	.	.	.	.
CCCN(CC(=O)Nc1cc(C)on1)CC(=O)Nc1ccc(F)c(F)c1F	.	.	.	4.61µM	.
COc1ccc(C(C)=O)cc1CSCCC(=O)O	.	.	.	?	.
CC(C)CNC(=S)NNC(=O)c1csc2ccccc12	.	.	.	15µM	.
O=C(CC1Sc2ccccc2NC1=O)NNC(=O)Nc1ccc(Cl)cc1 (centres undefined)	.	.	?	.	.

Compound activity deposited in PubChem BioAssay by National Center for Advancing Translational Sciences (NCATS).
